Source: PubChem BioAssay (several laboratories)
Shown are actives, neighbours in structure and some others; about 3.5% of the full set was active somewhere.
Platelet DG rel: platelet dense granule release activity | human platelet-rich plasma, SFLLRN dense granule ATP release, luminescence | inhibition, %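 (compounds screened at 7.5 µM in platelet-rich plasma)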 | actives 0.22% (n = 300,000) | AID 1663;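 active = mean replicate score, as percent of positive control, at or above 50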
PPC-1+TRAIL kill: kills PPC-1 cancer cells in the presence of TRAIL | PPC-1 cells + TRAIL, ATPLite viability luminescence | cell killing (% activity), % at 4 µM or 5 µM | actives 0.41% (n = 220,000);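 active = cell killing above 50% in the first pass at 4 µM, then a duplicate retest at 5 µM averaging 50% or more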;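 note: plate controls were cells with TRAIL plus DMSO for no effect and medium-only wells lacking cells for full effect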
C8 TRAIL sens: sensitizes caspase-8 expressing cells to TRAIL. actives 1% (n = 360,000). inhibition (viability loss, TRAIL sensitization), % at 10 µM. NB7+C8 cells + TRAIL, ATPlite viability luminescence;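 active = compounds causing at least 50% loss of cell viability in the single-dose screen, relative to plate controls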
TROY NFkB inh: inhibitors of TROY-dependent NF-kB signaling; Q293 LMP1-TROYcd NF-kB luciferase reporter, 4 h; inhibition, % at 10 µM; actives 0.98% (n = 360,000); AID 1347056;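 active = compounds whose plate-normalised and pattern-corrected inhibition of the luciferase reporter signal at the single screening dose is 50% or more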
HSP90 refold inh: HSP90 refolding inhibition in rabbit reticulocyte lysate; AID 1789; luciferase refolding luminescence, 3 h; inhibition, % at 5.6 µM; actives 0.91% (n = 290,000);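 active = inhibition above the screen-wide mean plus 3 SD, computed separately per campaign, cut at about 16% in these data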;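 note: 0% = DMSO wells and 100% = 60 µM geldanamycin wells; inhibitors lower the luminescence because luciferase stays unfolded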
TWEAK-Fn14 inh: inhibitors of TWEAK-Fn14 interaction signaling; TWEAK-stimulated Fn14 reporter cells, luciferase luminescence, 8 h; inhibition, % at 10 µM; actives 2% (n = 360,000); in the data active = inhibition above about 50%
* = called active by the depositor; ? = inconclusive; nt = not tested or not shown.

SMILES	Platelet DG rel	PPC-1+TRAIL kill	C8 TRAIL sens	TROY NFkB inh	HSP90 refold inh	TWEAK-Fn14 inh
CCCCn1c(SCN2C(=O)c3ccccc3C2=O)nc2cc(S(N)(=O)=O)ccc21	80*	0	0	-13	0	1
COc1ccc(C2NN=C(c3ccc(C)cc3)S2)cc1 (centres undefined)	-3	nt	50*	-35	-5	26
Cc1cc(-c2ccc(N3CCOCC3)cc2)nc2ccccc12	6	30	65*	-41	0	-29
CCCCn1c(N)c(N(CC(C)C)C(=O)CSCc2c(C)noc2C)c(=O)[nH]c1=O	19	nt	-8	6	nt	0
Cc1[nH]c2ccccc2c1/C=C/c1nc2ccccc2c(=O)[nH]1	4	12	5	-33	-1	27
Nn1c(SCC(=O)Nc2ccc3c(c2)OCCO3)nnc1-c1ccccn1	6	-8	1	7	0	77*
COc1ccc2c(c1)c(C(C)=O)c(C)n2CCc1ccc(OC)c(OC)c1	-9	nt	-3	-19	-2	-26
FC(F)(F)c1nc(N2CCCC2)ncc1-c1nnnn1-c1ccccc1	0	2	16	18	-1	51*
CCSc1ncc(Cl)c(C(=O)Nc2ccccc2OC)n1	-6	nt	-4	12	3	-9
Cc1nc(C(=O)O)cc2c1[nH]c1ccccc12	6	nt	-10	-4	nt	0
CC(C)COC(=O)N1CCCCC1c1cc(C(=O)Nc2ccccc2)no1 (centres undefined)	nt	nt	4	-10	nt	3
COc1ccc(OCC(=O)NNc2c3ccccc3nc3ccccc23)cc1	1	-6	21	-5	2	57*
CC(C)(C)c1ccc(C(=O)NCCC(=O)Nc2ccc3c(c2)OCCO3)cc1	nt	nt	11	65*	nt	67*
O=c1c(C=NCCCO)c(-c2ccccc2)[nH]n1-c1nc2ccccc2s1	1	25	6	34	7	77*
COc1ccc(CC(NC(C)=O)C(=O)NC2CCN(S(=O)(=O)c3ccccc3)CC2)c(OC)c1 (centres undefined)	2	nt	6	-6	17*	13
O=C(c1ccc(F)cc1)C(CN1CCOCC1)c1ccccc1 (centres undefined)	-4	18	20	22	-4	74*
CC(/C=N/NC(=O)c1cccs1)=C\c1ccccc1	3	21	58*	-13	1	11
CC1(C)N=C(N)N=C(N)N1c1cccc(CC(=O)Nc2ccccc2)c1	nt	nt	78*	-11	nt	7
COC(=O)c1cc2c(s1)-c1ccc(OC)cc1CC2	0	3	-13	-70	-2	-9
COc1ccc(C2=NO[C@@](CC(=O)O)(C(=O)Nc3ccc4c(c3)OCCO4)C2)cc1	-4	nt	6	55*	0	43
N#Cc1c(NC(=O)c2cc(C3CC3)on2)sc2c1CCC2	24	20	17	-19	nt	-18
COc1ccc(OC)c(Nc2nc(N)nc(CCl)n2)c1	3	4	92*	0	2	7
COc1ccccc1C1CC(c2cccs2)=Nc2ccccc2S1 (centres undefined)	-2	13	0	-15	11	-7
COc1ccc(/C=C/C(=O)O/N=C(\N)c2ccccn2)cc1OC	nt	nt	12	-12	nt	12
Cc1ccc(C(=O)Nc2ncc(Cc3ccccc3)s2)o1	4	32	57*	-5	12	66*
SMILES	Platelet DG rel	PPC-1+TRAIL kill	C8 TRAIL sens	TROY NFkB inh	HSP90 refold inh	TWEAK-Fn14 inh
COc1ccc(CC(C(=O)Nc2cccc(F)c2)c2nn[nH]n2)c(OC)c1 (centres undefined)	-7	19	-10	65*	3	51*
COc1ccc(CCNC(=O)c2ccc(Cl)c(S(=O)(=O)N(C)c3ccccc3)c2)cc1	-1	0	3	53*	0	58*
O=C(CSc1nc2ccc(NC(=O)c3ccccc3C(=O)O)cc2s1)Nc1ccc(F)c([N+](=O)[O-])c1	-4	nt	23	-26	4	-17
O=C(Nc1ccc2nc3n(c(=O)c2c1)CCCC3)c1cc([N+](=O)[O-])ccc1F	13	14	6	80*	14	89*
CCOC(=O)C1=CCC(c2ccc(CC)cc2)N(S(=O)(=O)c2ccc(C)cc2)C1 (centres undefined)	nt	nt	3	18	nt	14
CC(=O)Oc1cc2c3c(c1)/C(=C1/SC(=S)NC1=O)C(=O)N3C(C)(C)C=C2C	13	0	6	50*	1	41
CCc1nc2ccccc2n1Cc1ccc(OC)c(OC)c1	-1	6	5	-2	5	-17
COc1ccc(C(=O)Nc2ccccc2C(=O)Nc2cc(C)ccn2)cc1	?	nt	68*	-61	0	-10
CCOc1ccc(-c2nnc(N3CCCCC3)c3ccccc23)cc1	-1	11	1	59*	-6	-9
CCOc1ccc(/C=N/NC(=O)CN2CCCCC2)cc1OCC	3	nt	-1	8	8	-6
NC(=O)C1CCN(c2ccc3c(c2)S(=O)(=O)c2ccccc2C3=O)CC1	-4	nt	-4	63*	nt	49
O=C(CSc1ncnc2scc(-c3ccc(Cl)cc3)c12)NCc1ccc2c(c1)OCO2	9	-8	-8	-2	0	86*
Cc1ccc(CN2C(=O)C(C)Nc3ncnc(N4CCN(c5ccccn5)CC4)c32)cc1 (centres undefined)	10	nt	-4	-11	nt	-49
COc1ccc2c(C(=O)NCc3ccc4c(c3)OCO4)c(-c3ccc(S(C)(=O)=O)cc3)sc2c1	nt	nt	16	1	nt	-6
COc1ccc(C)cc1S(=O)(=O)N1CCCC(C(=O)NCc2ccccn2)C1 (centres undefined)	-6	nt	4	-20	-2	18
Cc1c(C)c2cc(Cl)c(OCC(=O)Nc3ccccn3)cc2oc1=O	nt	nt	-7	-6	nt	-20
COc1cc(C(=O)Nc2nc(-c3cccs3)cs2)cc(OC)c1OC	12	13	19	45	0	56*
COc1ccc(-c2cn[nH]c2-c2ccc(OC)cc2O)cc1	-2	nt	-2	43	-1	78*
COC(CN(C)C(C(=O)NC1CCCCC1)c1ccccc1)OC (centres undefined)	5	9	-4	-11	1	81*
O=C1NC(c2ccccc2)=CC(c2ccccc2O)N1 (centres undefined)	0	nt	-2	2	nt	-3
CC1(C(=O)NS(=O)(=O)c2cccc(F)c2)CCN1C(=O)CCC1CCCC1 (centres undefined)	nt	nt	-13	11	nt	20
O=C(/C=C/c1ccc(O)c([N+](=O)[O-])c1)c1ccc2ccccc2c1	-8	nt	4	36	5	31
CC1=NNC(=O)/C1=C\c1cn(-c2ccccc2)nc1-c1ccc(F)cc1	-8	22	86*	75*	4	100*
COCCn1cnnc1SCC(=O)Nc1sc2c(c1C#N)CCC2	nt	nt	-6	4	nt	7
COCC(C)n1c(C)cc(C(=O)COC(=O)c2c(NC(C)=O)sc(C)c2C)c1C (centres undefined)	3	12	21	65*	nt	15
